Columns and labels:
Experiment in all cases: PBM binding z-score (relative to random genomic background probes); higher = stronger binding; sequences stand for … in GC…GCGATTGACAGCGTAGAATGAAGG
[1] = system: FXR:RXRa (NR concentration 270 nM, RXRa partner concentration 90 nM)
Procedure, shortened: (§1)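 Binding z-scores were set against random background probes. The data came from custom Agilent 4×180K protein-binding microarrays carrying double-stranded probes with 34-nt variable regions, incubated 1 h with ligand-free nuclear receptor dimers. Partner-specific antibodies detected binding, and scanned fluorescence was regression-normalized.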

[2] = system: LXRa:RXRa (NR concentration 270 nM, RXRa partner concentration 90 nM)
Procedure, shortened: as §1

[3] = system: LXRa homodimer (NR concentration 270 nM)
Procedure, shortened: as §1

[4] = system: LXRb:RXRa (NR concentration 270 nM, RXRa partner concentration 90 nM)
Procedure, shortened: as §1

[5] = system: LXRb homodimer (NR concentration 270 nM)
Procedure, shortened: as §1

[6] = system: PPARa:RXRa (NR concentration 270 nM, RXRa partner concentration 90 nM)
Procedure, shortened: as §1

[7] = system: PPARg:RXRa (NR concentration 180 nM, RXRa partner concentration 90 nM)
Procedure, shortened: as §1

[8] = system: PPARg:RXRa 270nM:90nM, anti-RXR (NR concentration 270 nM, RXRa partner concentration 90 nM)
Procedure, shortened: as §1

[9] = system: PPARg:RXRa 30nM:10nM, anti-RXR (NR concentration 30 nM, RXRa partner concentration 10 nM)
Procedure, shortened: as §1

[10] = system: PPARg:RXRa 90nM:30nM, anti-RXR (NR concentration 90 nM, RXRa partner concentration 30 nM)
Procedure, shortened: as §1

Sequence | PBM binding z-score [1] | PBM binding z-score [2] | PBM binding z-score [3] | PBM binding z-score [4] | PBM binding z-score [5] | PBM binding z-score [6] | PBM binding z-score [7] | PBM binding z-score [8] | PBM binding z-score [9] | PBM binding z-score [10]
AGAACGAGGGCACGCTGAGTTGATAACAGAGTAG | 0.997 | 0.505 | -0.474 | 0.399 | -0.662 | 2.29 | 2.11 | 1.82 | 0.679 | 1.14
TAGCCTAGGTCATTGGGCCAGTAAAGTACGCATC | 4.37 | 3.38 | 0.448 | 2.29 | 0.0341 | 4 | 3.28 | 3.76 | 1.14 | 2.4
CGAACGAAGGCATGAGTTGATAGCAAATGCCGAT | -0.766 | -0.753 | -0.489 | -0.751 | -1.09 | -0.568 | 0.575 | -0.579 | -0.739 | -0.741
GCTATTAGTTGAAAGGGCAACCTAATGATTCTCG | 0.451 | 0.673 | 0.238 | 1.08 | -0.393 | 2.38 | 2.46 | 4.31 | 2.24 | 4.3
ATCTCTAGGTAACCAAATTCAGTGAATGCCGAAC | 0.306 | 0.196 | 0.385 | 0.283 | 0.743 | 0.476 | 0.6 | 0.634 | 0.182 | 0.59
CTACCAAGGTGATCAAGGTCGTTGATTACTATTC | 0.873 | 0.837 | 0.0949 | 1.29 | -0.12 | 1.65 | 0.258 | 0.508 | -0.15 | 0.529
CGAACTGGGTCAAGGACAGTGAATCTCCGCACGC | 2.51 | 1.36 | -0.258 | 1.24 | -0.484 | 4.39 | 6.95 | 6.03 | 2.89 | 5.37
GCTATTAGTTGAAAGGTCAACCGAATGATTCTCG | 5.42 | 6.07 | 4.71 | 5.26 | 1.55 | 5.77 | 7.71 | 6.96 | 6.56 | 7.52
CTCGAAAGGTCGGTTGAGGTGAGTTTACGGATAA | 2.83 | 1.88 | 0.32 | 1.63 | -0.184 | 2.69 | -9.87e-05 | 1.12 | 0.0415 | 0.508
CCTGCTAGGTCAATGGTCAGCTTAAGCAGCTCGC | 3.08 | 2.28 | -0.0012 | 1.51 | -0.1 | 3.13 | 4.41 | 5.21 | 2.37 | 4.79
CGAACTAGGTCAAAACAGGACAGTGAAGGATGAT | 3.26 | 3.07 | 0.154 | 1.86 | 0.313 | 4.54 | 6.73 | 5.86 | 3.32 | 5.36
ATCGAAAGGTCGTGAGGTGAGTAAACAGAAAGGC | 5.42 | 3.82 | 0.314 | 3.14 | 0.648 | 5.03 | 3.9 | 4.4 | 1.22 | 2.97
TCGAGTAGGGTAGTCGGGGCATTCAGCCAACATA | -0.261 | -0.324 | -0.232 | 0.0407 | -0.844 | 0.109 | -0.307 | 0.468 | 0.525 | 0.442
TGAAAGAGGTTATAAGATCAGGGAACGTTGCAAA | 2.03 | 1.91 | -0.395 | 1.33 | -0.331 | 2.91 | 1.11 | 1.46 | 0.81 | 1.12
TCTCGGACGACACGAAAGGTCAGAGCTCGACATC | 2.91 | 3.74 | 2.39 | 3.3 | 0.313 | 3.69 | 1.12 | 2.86 | 2.84 | 2.66
ACAGACAGCTGAGTGAAGGTAACTCAGCTGGACG | -0.287 | -0.122 | -0.822 | -0.496 | -0.626 | -0.464 | 0.214 | -0.699 | -0.617 | -0.561
TCTATTAGTTGAAGGGTAACCGACGAGTCCGTTT | 1.06 | 1.12 | 0.425 | 1.17 | 0.781 | 1.35 | 0.607 | 2.8 | 4.16 | 3.37
TTACCAAGGTGAAGTTCGTTGATCCCTCTGTAGA | 1.07 | 1.09 | -0.342 | 0.617 | -0.644 | 1.98 | 1.16 | 2.35 | 0.877 | 2.05
CCGACTGGGGCAAAGTTTACCATACTCAGTACGA | -0.248 | 0.0946 | -0.139 | 0.553 | -0.586 | 3.67 | 8.3 | 7.72 | 6.38 | 8.55
TCTATTAGTTGTTTAGGGCAACCGAAACAGCGGA | 0.479 | 0.468 | 0.25 | 0.727 | 1.15 | 0.938 | -0.0257 | 2.1 | 3.88 | 2.99
ATCCCTAGGTAAGACTCAGTTCAGTGAAGAACGC | 0.273 | 0.364 | 0.479 | 0.29 | 0.516 | -0.0282 | 0.0747 | -0.195 | -0.259 | -0.0563
CCTTACGGGTCACGAGGTTATAGCTCGACGAGCG | 6.98 | 4.79 | 0.064 | 3.92 | 0.048 | 6.3 | 7.52 | 6.72 | 3.42 | 5.91
GCTAGCAGGCCCTTTGGGTCACTCAATGACGGGC | -0.0163 | -0.0683 | -0.519 | -0.325 | -1.53 | 0.647 | 0.157 | 0.373 | -0.568 | 0.116
TCATATAGGTAAACACGTGAAAGTCCGTAAGTTA | 0.505 | 0.566 | 0.235 | 0.56 | 0.236 | 1.33 | 1.16 | 2.12 | 3.63 | 2.89
GATACAGGGTCAGCTAGAGGCCAGATTATGGAAA | 4.25 | 2.85 | -0.166 | 2.68 | -0.373 | 4.42 | 3.59 | 3.18 | 0.899 | 1.88

Source: the supplement of paper PMC6555819
